The results in this text go back to PubChem BioAssay AID493194 (Broad Institute, 2011).

Structures are written as SMILES. Measured potencies and affinities stand elsewhere. Records with an inconclusive call do not appear. Calls of active or inactive are those of the source.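 The calls were made as follows: active = a valid curve of falling signal whose half-effect concentration is at most ten times the top tested dose; inconclusive = flat curve at 30 to 70% inhibition, or poor fit; inactive = signal rise, flat within 30%, or potency beyond limit.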

The assay addresses Scavenger receptor class B member 1 (Mus musculus) (UniProt Q61009). The experiment in a line: mouse SR-BI DiI-HDL uptake blockers – ldlA[mSR-BI] cells, fluorescence, cherry pick, dose response (AID 493194).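 Also: CHO cells lacking LDL receptor and overexpressing mouse SR-BI; cellular uptake of fluorescently labeled HDL measured as cell fluorescence.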

Chain of Scavenger receptor class B member 1 (Mus musculus) (Q61009 whole entry, looked up): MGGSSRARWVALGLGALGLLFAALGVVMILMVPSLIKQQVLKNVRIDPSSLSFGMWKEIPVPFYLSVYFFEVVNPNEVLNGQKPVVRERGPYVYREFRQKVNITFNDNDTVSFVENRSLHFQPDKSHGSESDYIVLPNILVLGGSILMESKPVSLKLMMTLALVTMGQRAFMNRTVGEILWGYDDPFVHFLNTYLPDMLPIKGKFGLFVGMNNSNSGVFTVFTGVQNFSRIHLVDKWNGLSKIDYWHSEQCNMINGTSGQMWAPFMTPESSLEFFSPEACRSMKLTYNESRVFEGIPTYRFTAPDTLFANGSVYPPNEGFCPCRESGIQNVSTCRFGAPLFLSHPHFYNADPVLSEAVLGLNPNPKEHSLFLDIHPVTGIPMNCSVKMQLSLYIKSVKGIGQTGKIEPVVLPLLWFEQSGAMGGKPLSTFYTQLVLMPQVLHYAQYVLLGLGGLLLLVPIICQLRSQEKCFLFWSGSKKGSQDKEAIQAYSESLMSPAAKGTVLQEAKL

As to `Cc1cc(CN(C)C(=O)C2CCC(=O)N(CCc3cccc(F)c3)C2)on1` (stereo not drawn), the call was inactive.

With `CCOC(=O)C1CCN(C(=O)Cn2nc(C)n3nc(-c4ccc(OC)cc4)cc3c2=O)CC1`, the compound was called inactive.

For the compound `Cc1cc(C)cc(NC(=O)CCc2c(C)nn(-c3ccc(N4CCCCC4)nn3)c2C)c1`, the outcome was inactive.

`O=C(Nc1ccc(-c2csc(Nc3cccc(C(F)(F)F)c3)n2)cc1)c1cccc(C(F)(F)F)c1`: the call was inactive.

Regarding `CCC1CCCCN1C(=O)CSc1nnc(-c2ccco2)o1` (stereo not drawn), the call was inactive.

Regarding `Cc1ccc(-c2csc(N3CCN(c4ccc5nc(-c6ccncc6)n(CCN6CCCCC6)c5c4)CC3)n2)cc1`, the outcome was inactive.

Consider `Cc1c(Nc2nc3ccccc3nc2N2CCN(c3ccccc3)CC2)c(=O)n(-c2ccccc2)n1C`, for which the result was inactive.

For the compound `CC(=O)c1ccc(-c2ccc(C(=O)Nc3nc(-c4ccccn4)cs3)o2)cc1`, the call was inactive.

In the case of `Cc1ccc(-c2cc(-c3ccc(C)cc3O)[nH]n2)cc1`, the outcome was inactive.

Turning to `CCCOC(=O)c1[nH]c2c(c1C)C(=O)CC(c1cc(OC)c(OC)c(OC)c1)C2` (stereo not drawn), the call was inactive.

As to `COc1ccccc1CNC(=O)C1CCC(CNC(=O)[C@@H]2Cc3ccccc3CN2)CC1` (stereo partly drawn), the compound was classed as inactive.

With `Cc1ccc2nc(-c3ccccc3)cc(C(=O)N3CCN(c4ccccc4O)CC3)c2c1`, the call was inactive.

For `COc1ccc(CCn2c(C)cc(C(=O)CSc3nc(N)cc(=O)[nH]3)c2C)cc1`, the call was inactive.

As for `CC(C)c1cc(CNC(=O)C2CCC(=O)N(CCc3ccc(Cl)cc3)C2)on1` (stereo not drawn), the result was inactive.

As to `COc1ccc(CCNC(=O)c2ccc3c(c2)N(Cc2ccc(F)cc2)CCS3)c(OC)c1`, the compound was called inactive.

For the compound `CN(C(=O)COC(=O)c1c[nH]c(=O)[nH]c1=O)C1CCCCC1`, the result was inactive.

For the compound `COc1ccc(-c2[nH]c(-c3ccc(F)cc3)nc2SCC(=O)NC2CCCC2)cc1`, the outcome was inactive.

For the compound `CC[C@H](C)[C@H](NC(=O)c1ccc(Cl)cc1)C(=O)OCC(=O)c1ccc2c(c1)NC(=O)CO2`, the compound was classed as inactive.

For the compound `CCOC(=O)Nc1cccc(NC(=O)c2cc(OC)cc(OC)c2)c1`, the compound was classed as inactive.

For the compound `O=C(Nc1ccccc1)c1ccc2c(c1)CCN2S(=O)(=O)c1ccccc1`, the result was inactive.

Consider `CCOC(=O)c1[nH]c2c(c1-c1ccccc1)C(=O)CC(c1ccc(Cl)cc1)C2` (stereo not drawn), for which the compound was called inactive.

Turning to `COC(=O)[C@@]1(Cc2ccc(F)cc2)[C@H]2c3cc(C(=O)N4CCCC4)n(CCCNc4ncc(C(F)(F)F)cc4Cl)c3C[C@H]2CN1C(=O)c1ccccc1`, the compound was called inactive.

Consider `CN1CCC2CC1c1cc(-c3ccc(C(F)(F)F)cc3)ccc12` (stereo not drawn), for which the result was inactive.

As to `CC(=O)c1cc(C#N)c(SCc2ccccc2C#N)nc1C`, the outcome was inactive.

`CCc1cc(=O)oc2c3c(cc(OCC(=O)NCc4ccco4)c12)OC(C)(C)CC3`: the result was inactive.

For `COc1cccc(-c2csc(N3CCN(C(=S)Nc4cccc(C)c4)CC3)n2)c1`, the call was inactive.

For the compound `COCCN(Cc1cn(C)nc1-c1ccc(Oc2ccccc2)cc1)C(C)C`, the compound was called inactive.

For the compound `CC1CN(c2oc(COc3ccc(Cl)cc3Cl)nc2C#N)CC(C)O1` (stereo not drawn), the call was inactive.

As for `CC(=O)c1ccc(-c2ccc(C(=O)Nc3nc(C)c(C(C)=O)s3)o2)cc1`, the call was inactive.

Turning to `COc1ccc(OC)c2[nH]c(C(=O)N3CCC(C(=O)O)CC3)cc12`, the compound was called inactive.

Turning to `Cc1sc(NC(=O)CN2CCOCC2)nc1-c1ccc2c(c1)CCN2S(=O)(=O)c1ccccc1`, the call was inactive.

Consider `COc1cc(OC)cc(C(=O)N[C@H](C(=O)Nc2nc(-c3ccc(F)c(F)c3)cs2)C(C)C)c1`, for which the result was inactive.

Regarding `Cc1cc(C)nc(N2CCC(C(=O)N3CCN(c4cc(Cl)ccc4C)CC3)CC2)n1`, the result was inactive.

As to `O=C(Nc1cccc(-c2csc(Nc3ccc(Cl)cc3)n2)c1)c1cccc(C(F)(F)F)c1`, the compound was called inactive.

As for `COc1ccccc1C(=O)NCCn1cc(SCC(=O)Nc2nnc(C)s2)c2ccccc21`, the call was inactive.

As to `COc1cc(/C=C\C(=O)NCc2ccc3c(c2)cc(C)n3C)cc(OC)c1OC`, the outcome was inactive.

With `CCNc1nc(Cl)nc(-c2cn(-c3ccccc3)c3ccccc23)n1`, the result was inactive.

As to `CC(=O)Nc1ccc(S(=O)(=O)N2CCC(C(=O)NCCC(=O)NCc3ccccc3)CC2)cc1`, the result was inactive.
